Mtb hypoxia inh: Mtb hypoxia fluorescent reporter inhibition. 300,000 compounds, 0.1% hits. AID 1159583. fluorescence inhibition, % (no concentration beside the values). M. tuberculosis hypoxia-regulated fluorescent reporter, fluorescence; in the data active = fluorescence inhibition mostly above about 23%, no sharp cut-off; inactive = mostly below about 17%
Mtb BioA inh: BioA (M. tuberculosis) enzyme inhibition; inhibition, % at 9.99 µM; 360,000 compounds, 0.096% hits; purified M. tuberculosis BioA enzyme, plate reader; in the data active = inhibition above about 40%
FadD28 binding: M. tuberculosis FadD28 bisubstrate binding inhibition; inhibition, % at 12.5 µM; FadD28 bisubstrate probe binding, fluorescence polarization; 360,000 compounds, 0.22% hits; in the data active = inhibition above about 8.5%, passing the limit was not always enough
GDH-TPI inh: inhibits GDH-TPI coupling enzymes, artifact for Mtb FBA screen; GDH-TPI coupled enzyme counterscreen, NADH absorbance; inhibition, % at 4.8 µM; 360,000 compounds, 1.2% hits; AID 588335; in the data active = inhibition above about 30%;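 note: 0% = DMSO wells and 100% = wells lacking the enzyme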
Mtb FBA inh: inhibits M. tuberculosis FBA enzyme | purified M. tuberculosis FBA, fluorescence read-out | inhibition, % at 1 µM | 360,000 compounds, 2.3% hits | AID 588726; in the data active = inhibition above about 27%;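 note: 0% = vehicle and 100% = reference inhibitor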
Target sequence (P9WQA3 whole entry, looked up): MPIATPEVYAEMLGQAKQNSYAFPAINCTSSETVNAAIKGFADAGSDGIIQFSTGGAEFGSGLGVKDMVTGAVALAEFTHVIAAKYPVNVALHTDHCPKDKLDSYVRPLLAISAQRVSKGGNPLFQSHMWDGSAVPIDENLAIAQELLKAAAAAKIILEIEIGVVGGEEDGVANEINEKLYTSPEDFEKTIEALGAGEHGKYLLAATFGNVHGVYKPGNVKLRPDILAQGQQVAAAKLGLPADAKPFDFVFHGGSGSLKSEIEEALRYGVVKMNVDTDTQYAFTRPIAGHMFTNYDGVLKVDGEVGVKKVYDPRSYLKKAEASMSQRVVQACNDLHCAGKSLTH
Numbers without * were called inactive; · = not tested or not shown; + = active, no number. An excerpt weighted towards active compounds, which were near 2.9% of everything screened.

SMILES	Mtb hypoxia inh	Mtb BioA inh	FadD28 binding	GDH-TPI inh	Mtb FBA inh
CC1CN(C(C)CO)C(=O)c2cc(NS(=O)(=O)c3cccs3)ccc2OC1CN(C)C(=O)Nc1ccc(C(F)(F)F)cc1 (stereo not given)	13	·	·	·	·
CC(C)Cn1cc(C(=O)N2CCC3(CC2)OCCO3)c2c3ccccc3n(C)c2c1=O	1	0	2	11	37*
CC(C)(C)OC(=O)C(CCCCN)NC(=O)c1nc[nH]c1C(=O)NCCCCCN (stereo not given)	19	·	·	·	·
CCCc1nc2oc3c(NCCN(C)C)ncnc3c2c2c1CCCC2	18	2	-8	6	22
Cc1ccc(C2(C)NC(=O)N(CC(=O)N3c4ccccc4NC(=O)CC3C)C2=O)cc1 (stereo not given)	13*	-2	-1	9	5
COc1cc(/C=N/NC(=O)c2nc(-c3ccccc3)n(-c3ccccc3)n2)ccc1O	·	-1	0	30	-1
CCN(CC)c1ccc(C=NNC(=O)CNC(=O)/C=C/c2ccco2)cc1	7	·	·	·	·
CCCCCC(=O)Nc1cc(N(C)C)nc2ccccc12	6	2	-3	13	23
CCC(=O)N(C)C[C@@H]1Oc2cc(C#Cc3ccccc3)ccc2S(=O)(=O)N([C@@H](C)CO)C[C@@H]1C	·	4	·	·	·
Cc1c(C)c2c(OCC(=O)N[C@@H](Cc3ccccc3)C(=O)O)cc3c(c2oc1=O)CCC(C)(C)O3	·	3	-5	38*	+
COc1ccc2cc(S(=O)(=O)c3ccccc3)c(=O)oc2c1	4	-1	-2	36*	+
C[C@@H]1CN([C@H](C)CO)C(=O)c2cc(NC(=O)NC3CCCCC3)ccc2O[C@H]1CN(C)Cc1ccncc1	·	0	·	·	·
COCC(=O)N1[C@H](CO)[C@@H]2c3ccccc3NC[C@@H]21	·	1	·	·	·
CCc1cc(=O)oc2c(CN3CCCC3)c(O)c(Cl)cc12	7	-1	2	26	+
COc1ccc(/C=N/NC(=O)c2nc(-c3ccccc3)n(-c3ccccc3)n2)cc1OC	·	0	0	37*	2
Nc1nnc(CC(=O)N/N=C/c2ccc(-c3ccccc3Cl)o2)s1	·	·	-8	39*	0
C[C@H]1CN([C@@H](C)CO)C(=O)c2cc(Br)cnc2O[C@@H]1CN(C)C(=O)C1CC1	·	-3	·	·	·
Cn1c(=O)c2cc(NC(=O)Cc3cccc4ccccc34)ccc2n1-c1ccccc1	·	-1	-1	7	4
CCN1C=C(C(=O)OC)C(c2cccc(OC)c2OC)C(C(=O)OC)=C1	5	·	-2	1	172*
COc1cc2sc3cc(NCCCN4CCOCC4)ccc3c(=O)c2cc1OC	11	0	-21	24	34*
Nc1nonc1-n1nnc(C(=O)NN=Cc2ccc(F)cc2)c1-c1ccc2c(c1)OCO2	1	·	·	·	·
CC(NC(=O)c1[nH]cnc1C(=O)Nc1ccccc1)c1ccccc1 (stereo not given)	12	·	·	·	·
COc1cc(NC(=O)c2ccc3c(c2)OCO3)ccc1NC(=O)c1ccco1	·	-6	0	42*	0
Oc1c(Br)cc(Br)c(/C=N/n2c(-c3ccccc3)n[nH]c2=S)c1Br	·	0	25*	23	2
CCOc1ccccc1NC=C1C(=O)OC(C)(C)OC1=O	0	1	-5	41*	-1
SMILES	Mtb hypoxia inh	Mtb BioA inh	FadD28 binding	GDH-TPI inh	Mtb FBA inh
O=C(Nc1ccc2c(c1)[C@@H]1C[C@@H](CC(=O)N3CCOCC3)O[C@H](CO)[C@@H]1O2)Nc1ccccc1F	·	-1	·	·	·
C[C@H](CO)N1C[C@H](C)[C@H](CN(C)Cc2cccc(F)c2)Oc2ncc(-c3cccc(F)c3)cc2C1=O	·	4	·	·	·
COc1ccc(-c2cc(C(F)(F)F)nc(S(C)(=O)=O)n2)cc1	2	·	-8	39*	7
CCCN(C)C[C@H]1OCCCC[C@H](C)Oc2ccc(NS(=O)(=O)c3ccccc3)cc2C(=O)N([C@H](C)CO)C[C@H]1C	·	-3	·	·	·
CN(C)c1ccc(C=Nc2ccc(N(C)C)cc2)cc1	·	-2	-1	32*	-1
CCOC(=O)CCc1c(C)c2ccc(OCc3nn[nH]n3)cc2oc1=O	2	4	-2	-2	+
CN(C)c1ccc(C(=O)Nc2nnc(C3=COCCO3)o2)cc1	7	-3	-2	41*	3
COc1ccc(C(=O)COC(=O)CCC(=O)Nc2ccc(C(C)=O)cc2)cc1	-2	-2	-1	7	+
COc1cc(S(=O)(=O)Nc2ccc(C)cc2)ccc1N=Cc1c(C)c(C#N)c(=O)n(C)c1O	·	·	-1	20	-3
O=C1NC(=O)N(Cc2ccc(F)cc2)C(=O)/C1=C\c1ccc(N2CCCC2)cc1	17	·	-2	33*	0
